An excerpt weighted towards active compounds, which were near 27% of everything screened.
CYP2C19 inh = inhibitors of human CYP2C19. P33261. CYP2C19 Supersomes, luciferin-H EGE luminescence, 30 min. inhibition, % at 5 µM. 21% of 96,000 active;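 active = CYP2C19 inhibition above a set limit at 5 µM in the primary screen, cut at about 50% in these data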;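 also: plate controls were negative control wells for no effect and 2.5 mM tranylcypromine positive control for full effect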
Cav3 T inh = blocks human Cav3.2 T-type calcium channel | 4% of 100,000 active | AID 449739 | O95180 | B-score at 10 µM | Cav3.2-expressing cells, Fluo-4 calcium fluorescence FDSS; active compounds read low;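 active = single-dose well whose peak fluorescence ratio is a statistical outlier from its plate by either plate-standardised score or position-corrected B-score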
CYP2C19 act = activators of human cytochrome P450 2C19. P33261. recombinant CYP2C19, luciferin-H EGE luminescence; active compounds read high; 0 = fully inhibited enzyme, 1 = untreated enzyme. activation factor at 5 µM. 96,000 tested, under 10 active;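 active = activation factor of at least 2 at 5 µM in the primary screen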;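 also: 0 = wells with 2.5 mM tranylcypromine and 1 = vehicle-only wells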
CYP2C9 act = CYP2C9 (human) activation. AID 1024. activation factor at 5 µM. recombinant CYP2C9, luciferin-H conversion, luminescence; active compounds read high; factor 1 = untreated enzyme, 0 = blocked. 1.4% of 96,000 active. P11712;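 active = activation factor of 2 or more for CYP2C9 at a 5 µM dose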;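 also: 0 = sulfaphenazole-blocked wells and 1 = vehicle-only wells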
CYP2C9 inh = inhibitors of human CYP2C9. P11712. CYP2C9 Supersomes, luciferin-H conversion, luminescence. inhibition, % at 5 µM. 20% of 96,000 active. AID 777;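 active = blocking of liver enzyme CYP2C9 beyond about 50% at 5 µM, limit read from the data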
Active calls of the source: *; x = no result shown.

SMILES	CYP2C19 inh	Cav3 T inh	CYP2C19 act	CYP2C9 act	CYP2C9 inh
C=CCOc1ccc2ccccc2c1/C=N/O	28.7	-1.53*	0.7	0.7	32.5
CSc1ccc(/C=C/C(=O)c2ccc(NC(C)=O)cc2)cc1	50.6*	1.83	0.5	0.5	48.0
O=C(Nc1ccc2c(c1)OCO2)C1CCCN(c2nc3ccccc3s2)C1 (centres undefined)	48.0	-2.22	0.5	0.5	54.2*
COc1ccc(C(=O)c2ccc(OC)c(OC)c2)cc1OC	47.8	-0.152	0.5	0.7	33.7
CCN(c1ccccc1)S(=O)(=O)c1ccc(OCc2c(C)noc2C)cc1	72.3*	-4.43*	0.3	0.1	86.3*
CCOc1ccccc1C(=O)NC1CC2CCCC(C1)N2Cc1nnnn1Cc1ccco1 (centres undefined)	87.9*	3.41	0.1	0	98.0*
COc1cc(C)nc(NS(=O)(=O)c2ccccc2)n1	6.4	0.363	0.9	1	0.7
COc1ccc(/C=C2\SC(=NCc3ccccc3)N(Cc3ccccc3)C2=O)cc1OC	71.9*	0.0179	0.3	0.8	21.5
CCCc1nnc(SCC(=O)N2CCCC(C)C2)n1CC1CCCO1 (centres undefined)	22.8	0.361	0.8	1	0.9
CC1(C)c2[nH]c3ccccc3c2C[C@@H]2C(=O)N(Cc3ccco3)C(=O)N21	x	-0.0242	x	x	x
C=CCc1c(C)nc(SC)nc1Nc1ccc(C(=O)O)cc1	-15.2	0.522	1.2	1.2	-16.0
Cc1ccc(-c2n[nH]c(=S)n2-c2ccccc2)cc1	x	1.56	x	x	x
O=S(=O)(Nc1ccc2nc(-c3ccc(Br)o3)[nH]c2c1)c1ccccc1	90.6*	x	0.1	0.1	93.8*
CC1=CC(=O)c2c(O)ccc(O)c2C1=O	x	-5.47*	x	x	x
Cc1ccccc1-c1nn2c(-c3ccccc3)nnc2s1	87.3*	-1.29	0.1	0.4	55.5*
CCn1c(CNc2ccc(Cl)cc2)nnc1SCc1ccc(Cl)cc1	x	-3.47*	x	x	x
CNC(=O)c1[nH]cnc1C(=O)N[C@@H](C)C(=O)OC(C)(C)C	x	1.03	x	x	x
CCOC(=O)C1CCCc2c1[nH]c1c(C(N)=O)cccc21 (centres undefined)	38.9	-0.577	0.6	0.5	53.1*
Cc1ccc(C(=O)Nc2ccccc2-c2ccccc2)cc1[N+](=O)[O-]	37.1	-1.08	0.6	0.5	50.1*
O=S(=O)(c1ccccc1)c1nc(Nc2ccccc2N2CCOCC2)sc1Cl	74.1*	-5.32*	0.3	0.1	88.2*
C=CCNc1ncnc2c1[nH]c1ccc(Cl)cc12	34.4	0.56	0.7	0.4	63.7*
Cc1nc(SCN2C(=O)c3ccccc3C2=O)n[nH]1	x	-0.126	x	x	x
CCCN(CCC)S(=O)(=O)c1cccc(C(=O)Nc2ccc3c(c2)OCO3)c1	42.9	x	0.6	0.4	63.0*
COCC(COCCCNC(=O)Nc1ccc(Br)cc1)OC (centres undefined)	35.7	0.902	0.6	0.8	22.1
Cc1ccc(S(=O)(=O)NCCCNC(=O)N2CCOCC2)cc1	5.8	-0.522	0.9	1	-4.3
SMILES	CYP2C19 inh	Cav3 T inh	CYP2C19 act	CYP2C9 act	CYP2C9 inh
CCCC(=O)N(Cc1cc2cc(C)ccc2[nH]c1=O)c1ccccc1OC	4.6	-1.74	1	0.8	21.4
O=C(NN1C(=O)c2ccccc2NC1c1ccccn1)c1ccc(Br)cc1 (centres undefined)	-9.7	0.902	1.1	0.7	33.3
Cc1ccc(S(=O)(=O)NCC(=O)Nc2ccc(C(F)(F)F)cc2)cc1	24.5	-1.19	0.8	0.9	8.6
CCOC(=O)N1CCN(C2CC(=O)N(c3ccc(Oc4ccccc4)cc3)C2=O)CC1 (centres undefined)	-11.9	-1.92	1.1	0.9	8.9
CCc1ccc(OCCNC(=O)c2ccccc2SCc2ccc(F)cc2)cc1	50.9*	x	0.5	0.5	50.3*
COc1cccc(CNC(=O)C2CCN(S(=O)(=O)N3CC(C)CC(C)C3)CC2)c1 (centres undefined)	15.3	0.219	0.8	0.9	10.5
O=C(NCCc1cn2ccccc2n1)c1ccccc1F	18.5	0.0399	0.8	0.9	7.9
CCC(C)Oc1cccc(C(=O)Nc2ccccc2N2CCOCC2)c1 (centres undefined)	67.9*	-5.26*	0.3	0.3	73.1*
